GLP-1R agonist: activates the human GLP-1 receptor; P43220; HEK293 GLP-1R CRE-luciferase, luminescence, 4-6 h; cells express a hypersensitive GLP-1R form; Potency, µM (doses to about 45.6 µM), usual class: activators; 380,000 tested, 0.007% active
Target sequence (P43220 whole entry, looked up): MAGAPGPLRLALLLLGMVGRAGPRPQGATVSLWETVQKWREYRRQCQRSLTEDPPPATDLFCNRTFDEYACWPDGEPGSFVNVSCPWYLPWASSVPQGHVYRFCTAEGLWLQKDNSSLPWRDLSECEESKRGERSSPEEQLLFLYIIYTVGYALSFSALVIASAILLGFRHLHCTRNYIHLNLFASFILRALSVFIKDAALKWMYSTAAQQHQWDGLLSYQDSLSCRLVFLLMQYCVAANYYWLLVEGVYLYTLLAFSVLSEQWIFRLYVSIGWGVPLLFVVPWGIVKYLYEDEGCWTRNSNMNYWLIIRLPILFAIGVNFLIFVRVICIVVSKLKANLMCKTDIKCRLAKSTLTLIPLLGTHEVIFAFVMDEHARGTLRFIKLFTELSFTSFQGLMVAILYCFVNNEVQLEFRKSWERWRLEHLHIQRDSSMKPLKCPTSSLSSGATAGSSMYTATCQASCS
BRCA1 expr up: increases BRCA1 expression. Potency, µM (highest dose often 46.1 µM), actives largely listed as activators. AID 624202. MCF7-BRCA1-FFLuc reporter, luminescence, 48 h; response scale: scaled: vehicle 0%, 10 µM genistein 100%. 380,000 tested, 1.1% active; note: nearly all actives have a fitted effect of over 80% in size
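Compounds are tested at multiple concentrations on MCF7 BRCA1-luciferase reporter cells seeded at 2000 per well; after 48 h, a single luminescence end-point is taken and curves fitted to the normalized data.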
GLP-1R inv ag: inverse agonists of human GLP-1 receptor; P43220; HEK293 GLP-1R CRE-luciferase, luminescence, 24 h; GLP-1R form is constitutively active; Potency, µM (highest dose often 38.3 µM), most hits filed as inhibitors; 410,000 tested, 1.6% active; AID 624417; note: nearly all actives have a fitted effect of over 55% in size
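Readout was luciferase luminescence, measured 12 min after detection reagent at room temperature. Beforehand, GLP-1R reporter HEK293 cells had sat 12 h, then received compounds for 24 hr at 37 deg C.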
Mito fusion yeast: blocks mitochondrial division or promotes mitochondrial fusion; S. cerevisiae fusion-defective mutant growth rescue, CellTiterGlo 48 h; Potency, µM (titrated, usually from 46.1 µM), most hits filed as activators; 320,000 tested, 0.23% active; AID 485298; note: nearly all actives have a fitted effect of over 45% in size
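Read-out: ATP-based luminescence (CellTiterGlo, 10 min ambient) reporting growth of fusion-defective ts yeast after 48 hours at 37C on glycerol/ethanol YPEG medium in the presence of compound.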
GLP1R cytotox: cytotoxicity counter-screen for GLP-1 receptor inverse agonists; 410,000 tested, 0.13% active; HEK293 cAMP-luciferase reporter cells, luminescence, 24 h; Potency, µM (titrated, usually from 38.3 µM), most hits filed as inhibitors; AID 624418;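 note: loss of luciferase light is scored as toxicity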
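1536-well qHTS counterscreen of the MLSMR; 200 cells/uL, 12 h pre-incubation, 23 nL cpd, 24 h at 37 deg C 5% CO2, luciferase detection reagent, 12 min RT, luminescence. Inhibition = undesired.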
Of the large screens only hits and unclear results are named; the others gave an inactive call. Shown are actives, neighbours in structure and some others; about 2.8% of the full set was active somewhere. Calls come from the whole dose curve; as a rule, active = well fitted curve in the direction sought with a large enough effect; inconclusive = small, poorly fitted or top-dose-only effect, or another doubt; inactive = no such curve, though single readings can be large; an effect the other way counts as inactive or inconclusive.

COc1ccc(CCNC(=O)CNS(=O)(=O)c2ccc(Br)cc2)cc1	none (no result: Mito fusion yeast)
CCc1ccc(-c2cnc3ccccc3n2)cc1NC(=O)CNC(=O)c1ccccc1	BRCA1 expr up 7.9µM
CCOC(=O)c1ccc(NC(=O)c2nc[nH]c2C(=O)N[C@@H](CC(C)C)C(=O)OCc2ccccc2)cc1	none
CCCCCC(=O)N1C[C@H](O)[C@@H](n2cc(-c3ccc(F)cc3)nn2)C[C@@H]1c1ccc(OC)cc1	GLP-1R inv ag 11µM (no result: Mito fusion yeast)
CCOC(=O)C1(Cc2cccc(OC)c2)CCN(Cc2ccccc2OC)CC1	GLP-1R inv ag inconclusive
N/C(=N\OC(=O)COc1ccc(Cl)cc1Cl)c1cccnc1	BRCA1 expr up 7.9µM
Cc1cc(/C=C\c2ccc3cc(N(C)C)ccc3[n+]2C)c(C)n1-c1ccccc1	GLP-1R inv ag 2µM, GLP1R cytotox inconclusive
O=C(Nc1cccc(-c2ccc(N3CCOCC3)nn2)c1)c1cccc(Cl)c1	BRCA1 expr up 7.1µM (no result: Mito fusion yeast)
O=C(Nc1ccc(-n2ccc(C(F)(F)F)n2)cc1)Nc1cccc(Cl)c1	none (no result: GLP-1R agonist, BRCA1 expr up, GLP-1R inv ag, GLP1R cytotox)
Cc1ccc(S(=O)(=O)NCC(=O)N(CC(=O)NCc2ccco2)Cc2ccc(F)cc2)cc1	none
COc1ccc(/C=c2\s/c(=C\C(=O)C(C)(C)C)[nH]c2=O)cc1O	GLP1R cytotox inconclusive
COc1ccc(-c2csc(C(C)(O)c3cccc(F)c3)n2)cc1OC (configuration not stated)	none (no result: Mito fusion yeast)
CC(=O)c1sc(NC(=O)c2ccc(F)cc2)nc1-c1ccccc1	BRCA1 expr up inconclusive
C=CCN(c1ccccc1OC)S(=O)(=O)c1cccc(C(=O)OCC(=O)c2c[nH]c3ccccc23)c1	GLP-1R inv ag 5µM, GLP1R cytotox inconclusive
Cc1cc(F)ccc1NC(=O)C1CCN(C(=O)c2cnn(-c3ccccc3)c2-n2cccc2)CC1	none (no result: GLP-1R agonist, Mito fusion yeast)
Cc1cc(C(=O)N/N=C/c2cccc([N+](=O)[O-])c2)c(C)n1-c1ccccc1	none
CCCn1nc(C(=O)NNC(=O)c2ccc(OC(F)F)cc2)c2ccccc2c1=O	none (no result: Mito fusion yeast)
Cc1cc(C)c2cc(CN(CCN(C)C)C(=O)Nc3ccccc3Cl)c(=O)[nH]c2c1	GLP-1R inv ag 10µM
CCC1CCCCN1CCCNC(=O)C1CCN(Cc2nc(-c3ccc(Cl)cc3)oc2C)CC1 (configuration not stated)	GLP-1R inv ag 13µM, GLP1R cytotox 5µM
CN1C(C(=O)Nc2ncccn2)=C(O)c2ccccc2S1(=O)=O	none
O=C(Nc1ccc(Br)cc1)Nc1ccccc1F	BRCA1 expr up inconclusive, GLP-1R inv ag inconclusive
C[n+]1ccc(/C=N/Nc2nc(Cl)c(C#N)c(Cl)c2Cl)cc1	GLP1R cytotox 10µM
O=C(Nc1nccs1)c1ccc(CSc2ccccc2)o1	BRCA1 expr up 2.82µM, GLP-1R inv ag inconclusive
COc1ccc(C2c3ccc4ccccc4c3Oc3ncn(CCO)c(=N)c32)cc1 (configuration not stated)	GLP-1R inv ag inconclusive
CCOc1ccccc1CN1CCN(Cc2ccc(C)o2)CC1CCO (configuration not stated)	none
O=C(Nc1ccc(F)cc1)C1CC2CCC1C2 (configuration not stated)	GLP-1R inv ag inconclusive
CSCCNC(=O)c1ccc(OC2CCN(CCc3ccccc3)CC2)cc1	none
Cc1ccc(CNC(=O)CSc2nc3n[nH]c(C)c3c(=N)n2-c2ccccc2Cl)cc1	none (no result: GLP-1R agonist, BRCA1 expr up, Mito fusion yeast)
Cc1ccc(/C=N/N2CCN(c3ccccn3)CC2)o1	BRCA1 expr up 10µM
CCCN(CCC)c1ncnc2c1cnn2-c1ccc(OC)cc1	BRCA1 expr up inconclusive, GLP-1R inv ag 10µM
CCOC(=O)C1(Cc2cccc(OC)c2)CCCN(C(=O)CCN2CCCO2)C1 (configuration not stated)	BRCA1 expr up 3.98µM
O=C(Nc1ccc(Cl)cn1)c1cc2c(s1)-c1ccccc1OC2	BRCA1 expr up 5.6µM
Cc1cccc(Nc2cc(C)nc3ccccc23)c1	none
C[C@H](O)[C@@H]1C(=O)N2CCc3c([nH]c4ccccc34)[C@@H]2C[C@@H]1N(C)C(=O)Nc1cc(Cl)cc(Cl)c1	GLP-1R inv ag 10µM (no result: Mito fusion yeast)
CC(NC(=O)NC1CCCCC1)c1ccc2c(c1)OCO2 (configuration not stated)	GLP-1R inv ag inconclusive
CCOC(=O)c1ccc(NC(=O)C2(S(=O)(=O)c3ccc(Cl)cc3)CC2)cc1	GLP-1R inv ag inconclusive (no result: GLP-1R agonist, BRCA1 expr up, Mito fusion yeast)
CCCCCc1nc2sc3c(c2c(=O)n1NC(=O)c1ccc([N+](=O)[O-])cc1)CC(C)(C)OC3	GLP-1R inv ag 10µM
O=C(Nc1ccccc1F)Nc1ccccc1F	BRCA1 expr up 5µM
CC1CC(C)CN(C(=S)SCc2nc(N)nc(Nc3ccccc3)n2)C1 (configuration not stated)	GLP-1R inv ag inconclusive
N/C(=N\OC(=O)c1ccco1)c1ccccc1	BRCA1 expr up 5.6µM
O=C(Nc1ccccc1)C1=C[C@H](c2csc3ccccc23)C[C@H](OCc2ccc(CO)cc2)O1	GLP-1R inv ag 10µM
Cc1ccc(Nc2nc(N)nc(CSC(=S)N3CCOCC3)n2)cc1	BRCA1 expr up 5µM
Cc1n[nH]c(=O)c2c(NC(=O)CSc3nncn3C(C)C)oc(C)c12	none
Cc1cccc(C(=O)NC2=NC(c3ccc(Cl)cc3)CC(=O)N2)c1 (configuration not stated)	none (no result: GLP-1R agonist, BRCA1 expr up, Mito fusion yeast)
Cn1c(SCC(=O)NC2CC2)nnc1-c1ccccn1	none
O=C(COc1ccc(S(=O)(=O)NC2CCCC2)cc1)N1CCCCC1	none
CC(C)(C)c1ccc(C(=O)O/N=C(\N)c2ccccc2)cc1	GLP-1R inv ag inconclusive
CCOc1ccccc1CNC(=O)c1cn(C)c(=O)c2c1c1ccccc1n2C	none
O=C(O)c1ccc(Cn2nnc3sc4c(c3c2=O)CCCC4)cc1	BRCA1 expr up 7.9µM
COc1ccc(C(=O)NCCSC2CCCCC2)cc1	BRCA1 expr up 1.8µM, GLP-1R inv ag inconclusive
Cc1ccc(N2C(=O)N(CC(=O)Nc3c(C)cc(C)cc3Cl)C(=O)C2C)cc1 (configuration not stated)	GLP-1R inv ag 10µM
O=C(N/N=C/c1ccccc1OC(=O)c1ccc2c(c1)OCO2)c1cccc(F)c1	GLP-1R inv ag 10µM, GLP1R cytotox inconclusive

Screening results as filed in PubChem BioAssay.
